# Assay results: PubChem BioAssay (NCI)
# The panel holds about 83,000 compounds, 20% with a hit somewhere; the sample as a whole holds those more often.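 Note: values are percent growth. 100 is the growth of untreated cells, values between 100 and 0 indicate rising inhibition; between -100 and 0 indicates cell death.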 A number with no mark means an inactive call. Calls of active or inactive are those of the source.
# Tested on: EKVX NSCLC
# Experiment: NCI-60 one-dose screen, 48 h (100 = growth as untreated, 0 = no growth, -100 = all killed)
# Details: 10 µM
# Experimental: Growth inhibition of the EKVX human Non-Small Cell Lung tumor cell line is measured as a screen for anti-cancer activity. Cells are grown in 96 well plates and exposed to the test compound for 48 hours. Compounds are tested at a single concentration, which is 10^-5 M for most compounds. The reported endpoint is percent growth (GI% or GIPRCNT), where numbers from 0 - 100% represent growth inhibition, and numbers from -100% - 0 represent cell death. For example, a value of 40 represents 60% growth inhibition. A value of 0 means no net growth occurred over the course of the experiment. A value of -40 indicates 40% of cells at the beginning of the experiment died by the end of the experiment. A value of -100 means all cells are dead at the end of the experiment.
# NCI-60 Human Tumor Cell Lines Screen was performed using the standard one-dose NCI protocol, which is described in more detail at https://dtp.cancer.gov/discovery_development/nci-60/default.htm.
# Compounds with GIPRCNT values below 10 were considered active. Activity score was based on GIPRCNT using the following formula: […]
# Score is 0 for GIPRCNT values of 100 or above, 50 for GIPRCNT values of 0, and 100 for GIPRCNT values of -100.
row,SMILES,growth
1,COc1ccc2nc3cc(Cl)ccc3c(NCCNCC(C)O)c2c1 (stereo not given),38.1%
2,COc1ccc2c(c1)sc1nc(-c3ccccc3)c(-c3ccsc3)n12,40.8%
3,COc1cc(CNCCCCCCN2C(=O)c3cccc4cccc(c34)C2=O)ccc1O,89.3%
4,O=C(Nc1ccncc1)C(=O)c1cn(S(=O)(=O)c2cccc3ccccc23)c2ccccc12,46.9%
5,CCCCC(CCCCCC(CCCC)NCc1ccc2c(c1)OCO2)NCc1ccc2c(c1)OCO2 (stereo not given),-75.2% (active)
6,O=C(O)CN1C(=O)c2cccc3cccc(c23)C1=O,82.6%
7,CN(C)CC(O)c1ccc2cc(Br)c3ccccc3c2c1 (stereo not given),58.5%
8,CCCCCCCCN(CCCCCCCC)CCCCCCCCCN1CCCc2cc(OC)ccc21,81.5%
9,COc1ccc(NC(=O)Cc2nc3nc4sc(C)c(C)c4c(=O)n3[nH]2)cc1,93.1%
10,Clc1ccc(-c2cn(-c3ccccc3)c(-c3ccccc3)n2)c(Cl)c1,50.5%
11,COc1ccccc1/C=C/C(=O)c1ccccc1,98.6%
12,CCOC(=O)CNC(=O)CCCCSc1ncnc2nc[nH]c12,108%
13,C=C(Cl)[C@@](Cl)(CBr)CC[C@@H](Br)C(C)(C)Cl,-79% (active)
14,CN1CC[C@@H](c2c(O)cc(O)c3c(=O)cc(-c4ccccc4Cl)oc23)[C@@H](O)C1,9.74% (active)
15,COc1ccc2nc3ccccc3c(NCCNCC(C)O)c2c1 (stereo not given),7.84% (active)
16,C=C(C(=O)c1ccccc1)C(NC(C)(C)C)c1ccccc1 (stereo not given),52.3%
17,O=C1OCC2=C1C(c1cccc(Br)c1)c1cc3c(cc1N2CCO)CCC3 (stereo not given),47.7%
18,N#Cc1cc(-c2cc3ccccc3o2)oc1N,-26.4% (active)
19,CN1c2ccccc2[C@]2(Cc3ccccc3)Cc3ccccc3N[C@H]12,114%
20,CCN1CCC(CCOC)(CN2c3ccccc3Sc3ccc(Cl)cc32)C1 (stereo not given),56.7%

row,SMILES,growth
1,Clc1cc2c(c(CSc3nc4ccccc4n4cccc34)c1)OCOC2,70.6%
2,COc1ccc(-c2nc3ccccn3c2-c2nnc(-c3cc(OC)c(OC)c(OC)c3)o2)cc1,71%
3,Cc1cc(C)c(NC(=O)c2sc3nc4c(cc3c2N)C(=O)CCC4)c(C)c1,54.4%
4,CN(C)c1ccc(-c2cc(-c3cccc(NS(C)(=O)=O)c3)nc(N)c2C#N)cc1,17.3%
5,CCN1CCN(c2nc3ccccc3c3c(=O)c4ccccc4sc23)CC1,59.1%
6,CCN(CC)CCCC(C)Nc1ccc2ccc(Cl)cc2n1 (stereo not given),103%
7,CCN(CC)CCC(CNc1c(C)cnc2cc(Cl)ccc12)c1ccc(Cl)cc1 (stereo not given),70.8%
8,O=C(/C(=C/c1ccccc1)CN1CCCCC1)c1ccccc1,6.23% (active)
9,COc1ccc(NC2=NC(C)(CO)CS2)cc1 (stereo not given),106%
10,CC(=O)c1cc(Cl)ccc1O,108%
11,COc1ccc(/C=C/C(=O)Nc2ccc(-c3nc4ccc(OC)cc4s3)cc2)cc1,100%
12,Cc1cc2ccccc2nc1-c1ccccc1F,107%
13,COc1cc(C(=O)N2CCN(c3ccccc3OC)CC2)c(N)cc1OCCCN1CCN(c2ccccc2OC)CC1,83.2%
14,COc1cc(-c2nc(-c3nnc(-c4ccccc4Cl)o3)c3ccccn23)cc(OC)c1OC,92.2%
15,CN(C)C(=S)N/N=C\C=N/NC(=S)N(C)C,38.8%
16,Nc1nc(N)c2c(ccc3nccc32)[nH]1,51.6%
17,CCCN(CCC)CCC(O)c1cc2c(c3ccccc13)CCCC2 (stereo not given),87.9%
18,CCCCOC(=O)Oc1ccc(C(=O)Oc2ccc(OCC)cc2)cc1,98%
19,COc1ccc(-c2cc(-c3ccc(N(C)C)cc3)c(C#N)c(N3CCCC3)n2)cc1,73.1%
20,COC(=O)C(=C\c1ccc2c(c1)OCO2)/C(=C/c1ccc2c(c1)OCO2)C(=O)OC,97%
